These results are taken from PubChem BioAssay.

In this assay the test system is Plasmodium falciparum Sir2 (PF13_0152, Sir2A). Description: Plasmodium falciparum Sir2A binding compounds – biochemical, small-molecule microarray, 635 nm fluorescence, primary screen (AID 1098).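 Note: score merges spot fluorescence intensity with its signal-to-noise ratio.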 Particulars: fluorescence 635 nm, higher = more signal.
As for `CC[C@@H]1[C@@H]2C3C(=O)N(CC)C(=O)C3CC(=O)[C@@H]2[C@H](c2ccc(C)cc2)N1S(=O)(=O)c1ccc(C)cc1` (stereo not given in full), the composite z-score was 0.426.

`C=CCNC(=O)[C@@H]1[C@H]2C(=O)O[C@H](c3ccccc3)[C@H](c3ccccc3)N2[C@H](c2ccc(O)cc2)[C@@]12C(=O)Nc1ccc(C#CCCO)cc12` yielded a composite z-score of 1.84.

Molecule `O=C1NC(=O)C2C1C=CC(C(O)c1ccc(-c3ccccc3)s1)N2Nc1ccccn1` (stereo not given) returned a composite z-score of 0.115.

`OCCCC1=CC(c2cccs2)N(Cc2cccc(OC(F)(F)F)c2)CC1` (stereo not given) showed a composite z-score of 1.32.

In turn, `O=C1OCC=C[C@H]2OC34C=CCN(CCN5CCOCC5)C(=O)[C@H]3N(CCCCCO)C(=O)[C@@H]4[C@@H]12` (stereo not given in full) registered a composite z-score of 1.35.

Molecule `CCCN1C(=O)[C@@]2(Cc3ccccc3)N=C(c3ccc(OCCCO)cc3)O[C@H]2c2ccccc21` displayed a composite z-score of 1.61.

Turning to `C[N+](C)(C)CCCC[C@@H]1NC(=O)[C@@H]2C[C@H](C(=O)O)[C@H](c3cccc(OCCO)c3)N2C1=O`, the composite z-score is 1.53.

As to `C/C=C/[C@@H](CCn1cc([C@H](O)c2ccccc2)nn1)[Si](C)(C)c1ccc(OC)cc1`, the composite z-score is 1.53.

Molecule `CCN(CC)c1ccc(N2CC=CC34O[C@@H]5/C=C\CCCOC(=O)C5[C@H]3C(=O)N(CCCCCCO)[C@@H]4C2=O)cc1` (stereo not given in full) yielded a composite z-score of 1.96.

Turning to `COC(=O)[C@@]1(Cc2ccc(OC)cc2)[C@H]2c3cc(C(=O)N4CCCC4)n(CCF)c3C[C@H]2CN1C(=O)c1ccccc1`, the composite z-score turned out to be 1.05.
